# System: RIVA
# Assay: growth inhibition by drug alone (1 - RLU/untreated control) (fraction); higher = stronger inhibition
# Settings: 177Lu-lilotomab satetraxetan 0 ug/ml
# Description: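 RIVA (RI-1) ABC-DLBCL cells were pretreated or not for 18 h with 0.5 ug/ml 177Lu-lilotomab satetraxetan (600 MBq/mg), washed and seeded (3000 cells/well) on 384-well plates pre-printed with the Selleck Cambridge Cancer Compound library. Viability was read by RealTime-Glo luminescence on days 3-6 after seeding. Effect = 1 - RLU/mean RLU of the 48 untreated no-drug control wells per plate; Bliss score = (M-E)/(1-Fa).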
SMILES,"growth inhibition by drug alone (10 nM, time (day): 3)","growth inhibition by drug alone (10 nM, time (day): 4)","growth inhibition by drug alone (10 nM, time (day): 5)","growth inhibition by drug alone (10 nM, time (day): 6)","growth inhibition by drug alone (100 nM, time (day): 3)","growth inhibition by drug alone (100 nM, time (day): 4)","growth inhibition by drug alone (100 nM, time (day): 5)","growth inhibition by drug alone (100 nM, time (day): 6)"
CN(C)Cc1ccc(-c2nc3cccc4c3n2CCNC4=O)cc1,-0.0131,0.0265,-0.0439,-0.223,-0.0162,0.0398,0.00266,-0.0877
C[C@@H](N)[C@H]1CC[C@H](C(=O)Nc2ccncc2)CC1,-0.062,-0.109,-0.134,-0.231,-0.413,-0.366,-0.399,-0.522
CCCS(=O)(=O)Nc1ccc(F)c(C(=O)c2c[nH]c3ncc(-c4ccc(Cl)cc4)cc23)c1F [Vemurafenib (PLX4032)],-0.0219,-0.0744,-0.165,-0.55,-0.231,-0.206,-0.219,-0.345
Cc1nnc(C(C)C)n1C1C[C@H]2CC[C@@H](C1)N2CC[C@H](NC(=O)C1CCC(F)(F)CC1)c1ccccc1 (stereo in doubt) [Maraviroc],0.071,0.0921,0.049,-0.0807,0.1,0.0864,0.0269,-0.0532
Cn1nnc2c(C(N)=O)ncn2c1=O [Temozolomide],0.0977,0.0337,-0.0714,-0.291,0.0972,0.055,0.0367,-0.03

# Reference: the supplement of paper PMC6897291
